# Screens from PubChem.
# Sampled rows, rich in hits. Any-hit rate of the full collection: about 1.7%.
# LYPLA2 counter – blocks human lysophospholipase 2, a PME1 counter-screen; inhibition, % at 5.9 µM; recombinant LYPLA2, FP-Rh probe fluorescence polarization; 0.38% of 320,000 active; AID 2177; O95372;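 active = inhibition above the screen-wide mean plus 3 SD, limit set per campaign, cut at about 26% in these data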;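 also: 0% = LYPLA2 with DMSO and 100% = wells lacking LYPLA2 enzyme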
# PAD4 inh – PAD4 (human) enzyme inhibition; inhibition, % at 6.36 µM; 0.41% of 330,000 active; recombinant PAD4, RCA probe fluorescence polarization;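 active = percent inhibition above a cutoff equal to the mean of all tested compounds plus 3 SD, cut at about 15% in these data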;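 also: 0% = PAD4 with RCA probe and DMSO and 100% = probe without PAD4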
# LYPLA1 inh – LYPLA1 (human) inhibition in PME1 counter-screen. O75608. recombinant LYPLA1, FP-Rh probe fluorescence polarization. inhibition, % at 5.9 µM. 0.16% of 320,000 active. AID 2174;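 active = inhibition above the mean of all tested compounds plus 3 SD, set per campaign, cut at about 14% in these data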;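 also: inhibitors block serine hydrolase probe labeling of LYPLA1 so polarization falls; 0% = enzyme with DMSO and 100% = wells lacking LYPLA1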
# GSTO1 inh – counter-screen for RBBP9 inhibitors: inhibitors of human GSTO1 | P78417 | recombinant GSTO1, activity-based probe fluorescence polarization | inhibition, % at 5.96 µM | 1.1% of 300,000 active | AID 1974;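 active = inhibition above the campaign mean inhibition plus 3 SD, cut at about 35% in these data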;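 also: 0% = GSTO1-1 with DMSO and 100% = wells lacking GSTO1-1 enzyme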
# Target sequence (P78417 whole entry, looked up): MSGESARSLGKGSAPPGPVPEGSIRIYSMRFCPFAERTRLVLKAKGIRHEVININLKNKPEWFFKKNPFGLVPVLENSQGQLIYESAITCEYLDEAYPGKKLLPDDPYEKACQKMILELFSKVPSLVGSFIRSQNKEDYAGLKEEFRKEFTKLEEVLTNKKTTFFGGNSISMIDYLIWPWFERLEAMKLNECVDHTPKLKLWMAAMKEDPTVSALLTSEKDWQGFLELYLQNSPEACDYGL
# ZTA counter – counter-screen for EBNA-1 inhibitors: inhibitors of Epstein-Barr virus ZTA. P03206. ZTA-DNA binding, fluorescence polarization. inhibition, % at 11 µM. 0.15% of 320,000 active; in the data active = inhibition above about 33%
# Target sequence (P03206 whole entry, looked up): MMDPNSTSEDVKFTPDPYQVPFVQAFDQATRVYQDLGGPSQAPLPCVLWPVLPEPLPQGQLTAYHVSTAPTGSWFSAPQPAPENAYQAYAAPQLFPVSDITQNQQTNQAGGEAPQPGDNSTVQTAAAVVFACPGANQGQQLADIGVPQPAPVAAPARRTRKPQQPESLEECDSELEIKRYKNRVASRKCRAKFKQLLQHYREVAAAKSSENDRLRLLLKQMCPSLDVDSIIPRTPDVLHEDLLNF
# EBNA-1 inhibitor – blocks EBNA-1 binding to DNA | inhibition, % at 14.8 µM | EBNA-1 DNA binding, fluorescence polarization | 0.34% of 300,000 active | AID 1950; in the data active = inhibition above about 28%
# LYPLA2 confirm – LYPLA2 (human) inhibition, confirmation counter-screen; shares compounds with LYPLA2 counter; recombinant LYPLA2, FP-Rh probe fluorescence polarization; inhibition, % at 5.9 µM; 72% of 1,100 active;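 active = mean inhibition across replicates above the hit cutoff set in the primary screen, cut at about 26% in these data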;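 also: blocked labeling of the enzyme by serine hydrolase FP-Rh probe lowers polarization; 0% = enzyme with DMSO and 100% = wells lacking LYPLA2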
# LYPLA2 gel ABPP – blocks human acyl-protein thioesterase 2 in gel ABPP. shares compounds with LYPLA2 counter. rhLYPLA2 in mouse brain proteome, gel ABPP FP-Rh. inhibition, % at 20 µM. 30% of 150 active;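 active = inhibition of LYPLA2 enzyme probe labeling above about 50%, limit read from the data; inactive = inhibition below that limit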;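 also: loss of FP-Rh probe labeling of the LYPLA2 gel band measured as band density; 0% = DMSO only control band and 100% = blank gel background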
# The depositor's hits bear a star; / = no result given.
SMILES,LYPLA2 counter,PAD4 inh,LYPLA1 inh,GSTO1 inh,ZTA counter,EBNA-1 inhibitor,LYPLA2 confirm,others
CC(=O)c1c(C)[nH]c(C(=O)COC(=O)COc2ccccc2F)c1C,2,-9,1,/,0,/,/,
CC(C)Oc1ccc(S(=O)(=O)N2CCOCC2)cc1NC(=O)C(C)Oc1ccc(F)cc1 (stereo not drawn),-3,0,1,-8,-6,-5,/,
COc1ccc(N2CCN(C(=O)CSc3nc4[nH]ncc4c(=O)n3-c3ccc(Br)cc3)CC2)cc1,47*,2,12,7,8,-2,42*,
Cn1c(SCC(=O)Nc2ccc3cn[nH]c3c2)nnc1-c1cccs1,29*,-1,4,-4,-1,2,-2,
Cc1ncc([N+](=O)[O-])n1CC(=O)Nc1ccccc1F,28*,4,-1,2,13,4,27*,
O=C(NCCS(=O)(=O)N1CCN(c2cccc(Cl)c2)CC1)c1ccc2c(c1)OCO2,47*,2,-1,-5,-2,4,56*,LYPLA2 gel ABPP=20
CN(C(=O)c1ccc(NC(=O)Cc2cccc(NC(=O)C3CCN(C(=O)C4CCCC4)CC3)c2)cc1)C1CCCC1,32*,-5,3,/,-4,/,-5,
Cc1sc2ncnc(OCC(=O)c3ccc(S(=O)(=O)N4CCCC4)cc3)c2c1C,28*,-9,-8,2,-9,-3,15,
Cn1c(SCC(=O)N/N=C/C=C/c2ccccc2[N+](=O)[O-])nc2ccccc21,7,-3,1,3,-8,25,/,
O=C1CCCC(=O)N1c1ccc(N2CCN(c3ccc([N+](=O)[O-])cc3)CC2)c([N+](=O)[O-])c1,43*,-1,9,-5,2,6,43*,
CC(=O)N1CCOc2ccc(S(=O)(=O)NCC3CCC(C(=O)Nc4ccc(C)cn4)CC3)cc21 (stereo not drawn),2,0,1,-1,-3,-18,/,
CC(=O)N1CCN(C(=O)c2cc(=O)c3ccccc3o2)CC1,-1,-1,-2,-1,9,12,/,
Cc1cccc(N(Cc2cc(=O)[nH]c3ccccc23)C(=O)C(C)C)c1,-1,-2,-1,3,-4,-11,/,
O=C(O)c1cc(N/N=C/c2cccc3ccccc23)ccc1Cl,2,-7,2,0,-1,-11,/,
O=C(Nc1cccc2ncccc12)c1ccc(Br)c([N+](=O)[O-])c1,33*,-3,-3,8,-10,-4,47*,
COc1cccc(Cn2nnc(C(=O)NCc3ccc4c(c3)OCO4)c2N)c1,0,-2,-1,2,0,10,/,
CC(=O)N(CCN(C(C)=O)c1ccccc1)c1ccccc1,4,-7,1,0,-25,-17,/,
COc1cccc(CNc2cccc3cccnc23)c1O,4,-3,-2,26,-14,7,/,
Cc1oc2c(O)c(O)ccc2c(=O)c1-c1ccccc1,-5,3,-5,22,6,4,/,
CC(=O)c1ccc(OCC(O)CN2CCN(CCN3C(=O)c4cccc5cccc(c45)C3=O)CC2)cc1 (stereo not drawn),53*,1,2,-4,13,6,59*,LYPLA2 gel ABPP=20
CCOC(=O)c1n[nH]c(=O)c2ccccc12,2,5,-2,8,7,-1,/,
O=C(O)c1cccc2c1C(=O)c1ccc(-c3ccc(F)cc3OCc3ccccc3)cc1S2(=O)=O,35*,-4,-9,/,5,/,29*,
O=C(CSCc1ccccc1Cl)Nc1c[nH]c(=O)[nH]c1=O,39*,1,2,1,8,8,-3,
COc1ccc(S(=O)(=O)NCc2ccc(C(=O)N3CCc4ccccc4C3)cc2)cc1,48*,-2,4,8,0,6,57*,LYPLA2 gel ABPP=28
COc1ccc(CCNC(=O)COc2ccc(-c3ccc(C)cc3)cc2)cc1OC,45*,1,0,1,0,-5,40*,
SMILES,LYPLA2 counter,PAD4 inh,LYPLA1 inh,GSTO1 inh,ZTA counter,EBNA-1 inhibitor,LYPLA2 confirm,others
CCCc1cc(=O)oc2cc(OCC(=O)NCCc3c[nH]c4ccccc34)ccc12,0,-1,-4,-1,6,-7,/,
COc1ccc(/C=C2\Sc3ccc(C(=O)NCc4cccnc4)cc3N(C)C2=O)cc1OC,28*,-1,7,-24,-5,0,13,
COc1ccc(CCNC(=O)COC(=O)c2ccc(N3CCCC3=O)cc2)cc1,-1,-5,1,-1,-1,-3,/,
Cc1ccccc1SCC(=O)N1CCN(c2ccc(C(F)(F)F)cn2)CC1,28*,8,-3,5,8,2,36*,
Nc1ccccc1SSc1ccccc1N,9,8,1,-15,-17,-3,/,
COc1ccccc1C(=O)NCC(=O)OC(C)C(=O)N1CCOCC1 (stereo not drawn),11,1,5,7,-22,-5,/,
CC(C)N(Cc1nc(-c2ccccc2)no1)C(=O)CN(C)S(=O)(=O)c1ccc(Br)cc1,9,-1,0,5,8,-3,/,
O=C1CCCN1CCCNc1ncnc2c1cnn2-c1ccc(Cl)cc1,30*,0,4,0,-3,-13,29*,
O=C(Nc1ccc(Oc2ccccc2)cc1)C1CCN(c2c3c(nc4ncnn24)CCC3)CC1,28*,2,-2,-4,0,0,22,
COc1ccc(OCc2nc3ccccc3[nH]2)cc1,-3,2,-3,1,-6,-2,/,
CCc1cccc(NC(=O)C(NC(=O)C2CCCCC2)C(C)C)c1 (stereo not drawn),-2,-1,-3,9,-8,-2,/,
COC(=O)c1ccc(NC(=O)CCc2nnc3ccc(N4CCC5(CC4)OCCO5)nn23)cc1,-7,0,-2,-10,4,-2,/,
CCc1cc(S(N)(=O)=O)cc(CC)c1NC(C)=O,-4,-2,-1,6,-19,-3,/,
Cc1nc(-c2ccc(S(=O)(=O)N3CCCN(CCc4ccccc4)CC3)s2)cs1,61*,5,8,2,2,6,68*,LYPLA2 gel ABPP=50*
Cc1cccnc1NC(=O)C(c1ccccc1)c1ccccc1,27*,1,0,4,-2,-1,-1,
CCC1CCC(c2nnc(-c3ccc([N+](=O)[O-])cc3)o2)CC1 (stereo not drawn),49*,0,6,7,10,6,51*,LYPLA2 gel ABPP=23
